# Results from PubChem BioAssay (NCI).
# The panel holds about 83,000 compounds, 20% with a hit somewhere; the sample as a whole holds those more often.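 A percent growth of 40 corresponds to 60% growth inhibition; 0 means no net growth; -100 means all cells died. Active threshold: below 10.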 A number with no mark means an inactive call. The source made the active and inactive calls.
# Columns and labels:
# Assay in all cases: NCI-60 one-dose screen, 48 h (100 = growth as untreated, 0 = no growth, -100 = all killed)
# Conditions in all cases: 10 µM unless noted
# RPMI-8226 leukemia = system: RPMI-8226 leukemia
# OVCAR-8 ovarian = system: OVCAR-8 ovarian
# OVCAR-5 ovarian = system: OVCAR-5 ovarian
# OVCAR-4 ovarian = system: OVCAR-4 ovarian
# SK-OV-3 ovarian = system: SK-OV-3 ovarian
# IGROV1 ovarian = system: IGROV1 ovarian
# OVCAR-3 ovarian = system: OVCAR-3 ovarian
# HS 578T breast = system: HS 578T breast
# NCI/ADR-RES ovarian = system: NCI/ADR-RES ovarian
# T-47D breast = system: T-47D breast
Compound,growth (RPMI-8226 leukemia),growth (OVCAR-8 ovarian),growth (OVCAR-5 ovarian),growth (OVCAR-4 ovarian),growth (SK-OV-3 ovarian),growth (IGROV1 ovarian),growth (OVCAR-3 ovarian),growth (HS 578T breast),growth (NCI/ADR-RES ovarian),growth (T-47D breast)
O=C(Nc1ccc(Cl)cc1F)c1cc(Br)ccc1O,-13.5% (active),9.53% (active),22%,14.4%,-0.537% (active),19.5%,9.61% (active),1.54% (active),7.03% (active),-14% (active)
CCOc1cc2c(cc1OCC)C(c1cc(C)c(O)c(C)c1)NCC2 (stereo not given),77.5%,92.2%,97.6%,95.9%,101%,101%,101%,107%,84.4%,91.6%
COc1ccc(N2C(=O)CC(c3cc(OC)c(OC)c(OC)c3)C3C2=NC(=O)N3C)cc1 (stereo not given),119%,102%,102%,105%,108%,109%,108%,97.1%,109%,95.7%
O=c1oc2ccc(Cl)cc2c(=O)n1-c1ccc(I)cc1F,-25.3% (active),8.73% (active),23.1%,16.1%,7.52% (active),14.9%,6.61% (active),-0.395% (active),5.51% (active),-6.79% (active)
Cc1ccc(C)c(-c2csc(Nc3ccc(C)c(C)c3)n2)c1,2.64% (active),54.5%,94%,54.5%,77.8%,81%,67.4%,57.9%,54.2%,39.3%
CCOc1ccc(Nc2ccnc3cc(Cl)ccc23)cc1,-14.1% (active),-1.07% (active),36%,16.5%,2.15% (active),14.9%,11.7%,29.3%,3.34% (active),1.44% (active)
Nc1cccc(Nc2cc(S(=O)(=O)O)c(N)c3c2C(=O)c2ccccc2C3=O)c1,110%,104%,111%,107%,88.6%,106%,103%,107%,106%,93.1%
COc1cccc(C(=O)NC(c2ccc(C)cc2)c2cc(Cl)c3cccnc3c2O)c1 (stereo not given),15.5%,1.23% (active),38.6%,24.9%,16.2%,-5.14% (active),30%,34.5%,6.12% (active),6.13% (active)
CN(C)/C=C1\SC(=Nc2ccc(Cl)cc2)NC1=O,108%,97.8%,96%,108%,104%,102%,107%,95.5%,102%,105%
CN(C)c1ccc(N=Cc2ccc(N3CCOCC3)cc2)cc1,47.5%,62.7%,111%,19.1%,94.7%,117%,-4.05% (active),107%,83.1%,94.4%
O=C1c2cc(Cl)ccc2Oc2cc([N+](=O)[O-])ccc2N1c1ccc(F)cc1F,87.6%,86.8%,100%,79.4%,111%,75.9%,106%,87.2%,97.7%,72%
COc1ccc(/C=C2\SC(=Nc3ccccc3)NC2=O)cc1,-50.9% (active),-81.2% (active),-77.8% (active),-49.4% (active),-54.1% (active),-78.2% (active),-69.4% (active),-47.5% (active),-8.71% (active),-72.8% (active)
CN(C)CCCNCc1ccc(-c2ccc(F)c(Cl)c2)o1,-26.3% (active),59.3%,65.3%,59.6%,73.1%,31.6%,34.3%,57.6%,53.8%,23.2%
COc1cc(CNC(=O)c2ccsc2Nc2ccnc(C(F)(F)F)c2)ccc1O,91%,102%,107%,105%,97.3%,105%,105%,104%,95.4%,98.7%
CC(=O)Nc1nc2c(s1)CCc1c-2cn(S(=O)(=O)c2ccccc2)c1-c1ccccc1,57.7%,79.7%,97.4%,84.3%,101%,97.2%,80.5%,91.3%,49.7%,49.3%
O=C(O)CCC(=O)c1ccc(C2CCCCCC2)cc1,95.8%,102%,105%,102%,103%,101%,105%,102%,102%,96.2%
O=C(Nc1ccc(Br)cc1F)c1cc(F)ccc1O,-28.9% (active),8.95% (active),25.3%,12.4%,1.4% (active),19.2%,9.86% (active),1.14% (active),9.89% (active),-3.86% (active)
COC(=O)C1(C)COP(=O)(Nc2ccc(OC)cc2)OC1 (stereo not given),97.7%,101%,108%,108%,108%,108%,107%,106%,99.5%,93.1%
CCOC(=O)C1=C(C)c2ccc(OC)c(OC)c2C1,85.3%,95.7%,102%,84.7%,103%,104%,117%,120%,101%,78%
CCOC(=O)c1cc2c(n1Cc1ccccc1)-c1oncc1CCC2,64.4%,80.9%,101%,72.9%,87.1%,58%,76.6%,76.5%,52.3%,80.7%
Cc1[nH]c2ccccc2c(=O)c1CC=C(Cl)Cl,-20.7% (active),-84% (active),40.1%,-18.6% (active),86.5%,29.4%,40.9%,84.2%,52.4%,-26.4% (active)
CCC1=C[C@]2(C3CC(=O)N(c4ccccc4)C3=O)CC(C(C)(C)C)C[C@@H]2[C@@H]2C(=O)N(c3ccccc3)C(=O)[C@H]12 (stereo not given in full),59.7%,85.5%,88.7%,89.4%,88.6%,90.8%,86%,83%,91.3%,70.5%
O=C(Nc1ccc(-c2nc3cc4ccccc4cc3[nH]2)cc1)c1cccc(Br)c1,23%,7.87% (active),73.7%,63.7%,43.8%,33.2%,25.9%,83.5%,39.2%,54%
COc1ccc(Nc2nc(N/N=C/c3ccc(O)cc3)nc(Nc3ccc([N+](=O)[O-])cc3)n2)cc1,99.7%,100%,109%,111%,112%,121%,124%,110%,109%,109%
O=NN(C(=O)NC1CCC(C(=O)O)CC1)C1CCC(C(=O)O)CC1 (stereo not given),81.8%,99.7%,97.4%,95.8%,114%,107%,113%,107%,108%,103%
CCN1C(=O)N(CC)C2C1NC(=S)N2/N=C/C=C/c1ccccc1OC (stereo not given),16.5%,14.8%,45.2%,53.5%,33.7%,31.2%,16.6%,40.3%,6.29% (active),65.9%
O=C(O)CCCN1C(=O)C2C3CCC(C3)C2C1=O (stereo not given),108%,103%,104%,109%,103%,102%,112%,115%,108%,101%
CCCC(=O)CC(C)=O.CCCC(=O)CC(C)=O.[Cu],102%,93.1%,117%,113%,77.3%,103%,116%,110%,101%,77.1%
